The campaign covered roughly 39,000 compounds. About 1,500 (3.8%) were called active. This is one part of a sample in which actives are shown more often than they occur.
tested on: HSkMC (human skeletal muscle cells); test: cytotoxicity call (relative viability < 0.9); details: 10 µM

SMILES	cytotoxicity call
CN1CCN(C(=O)[C@H]2C[C@H]3CN(c4ncc(F)cn4)C[C@@H]3N2C)CC1	inactive
C[C@@H]1CCCCO[C@@H](CN(C)Cc2ccc(Cl)c(Cl)c2)[C@@H](C)CN([C@H](C)CO)C(=O)c2cc(NC(=O)Nc3ccccc3)ccc2O1	inactive
O=C(C[C@H]1C[C@@H]2c3cc(NS(=O)(=O)c4ccc(F)cc4)ccc3O[C@@H]2[C@@H](CO)O1)N1CCOCC1	inactive
COc1ccc(S(=O)(=O)Nc2ccc3c(c2)CC(=O)N([C@H](C)CO)C[C@H](C)[C@@H](CN(C)Cc2ccc(Cl)c(Cl)c2)O3)cc1	inactive
C[C@H]1CN([C@@H](C)CO)C(=O)c2ccccc2-c2ccccc2CO[C@H]1CN(C)Cc1ccc(C(F)(F)F)cc1	inactive
C[C@@H]1CCCCO[C@H](CN(C)Cc2ccccc2)[C@H](C)CN([C@@H](C)CO)C(=O)c2cc(NC(=O)Nc3cccc4ccccc34)ccc2O1	active
C[C@@H]1CN([C@H](C)CO)C(=O)c2ccccc2-c2ccccc2CO[C@@H]1CN(C)Cc1cccc(C(F)(F)F)c1	inactive
Cc1cc(Oc2ccnc3cc(Cl)ccc23)ccc1Cl	inactive
C[C@@H]1CCCCO[C@@H](CN(C)Cc2ccc3c(c2)OCO3)[C@@H](C)CN([C@H](C)CO)C(=O)c2cc(NC(=O)Nc3ccc(C(F)(F)F)cc3)ccc2O1	inactive
O=C(O)CCNC(=O)c1cncc(O)c1	inactive
CNC[C@H]1OCCCC[C@H](C)Oc2ccc(NS(=O)(=O)c3cn(C)cn3)cc2C(=O)N([C@@H](C)CO)C[C@@H]1C	inactive
C[C@@H]1CCCCO[C@@H](CN(C)C(=O)C2CCCCC2)[C@@H](C)CN([C@H](C)CO)C(=O)c2cc(NC(=O)Nc3ccc(C(F)(F)F)cc3)ccc2O1	inactive
COc1ccc(C[C@H](N)C(=O)N[C@H]2[C@@H](O)[C@H](n3cnc4c(N(C)C)ncnc43)O[C@@H]2CO)cc1	active
C[C@H](CO)N1C[C@H](C)[C@H](CN(C)Cc2ccc(-c3ccccc3)cc2)Oc2ccc(NC(=O)Nc3ccc(C(F)(F)F)cc3)cc2C1=O	active
CCS(=O)(=O)Nc1ccc2c(c1)C(=O)N(C)C[C@@H](OC)[C@@H](C)CN(Cc1nccs1)[C@@H](C)CO2	inactive
C[C@H]1CN([C@@H](C)CO)C(=O)Cc2cc(NS(=O)(=O)c3ccccc3)ccc2O[C@H]1CN(C)Cc1ccc(Cl)c(Cl)c1	inactive
COCC(=O)Nc1ccc2c(c1)C(=O)N(C)C[C@@H](OC)[C@@H](C)CN(Cc1cccc(F)c1)[C@@H](C)CO2	inactive
COc1ccc(S(=O)(=O)N(C)C[C@H]2Oc3c(NC(=O)NC(C)C)cccc3C(=O)N([C@H](C)CO)C[C@H]2C)cc1	inactive
C[C@@H]1CN([C@@H](C)CO)C(=O)c2cc(NC(=O)Nc3ccc4c(c3)OCO4)ccc2O[C@@H]1CN(C)C(=O)Nc1cccc2ccccc12	active
C[C@@H]1CN([C@@H](C)CO)C(=O)c2cc(NC(=O)Nc3ccc(C(F)(F)F)cc3)ccc2O[C@@H]1CN(C)C(=O)Nc1ccc(C(F)(F)F)cc1	inactive
C[C@@H]1CCCCO[C@@H](CN(C)S(=O)(=O)c2ccccc2)[C@H](C)CN([C@@H](C)CO)C(=O)c2cc(NS(=O)(=O)c3cn(C)cn3)ccc2O1	inactive

SMILES	cytotoxicity call
Cc1ccc(S(=O)(=O)Nc2ccc3c(c2)C(=O)N([C@H](C)CO)C[C@@H](C)[C@H](CN(C)Cc2ccc(C(F)(F)F)cc2)OCCCC[C@@H](C)O3)cc1	inactive
COc1ccc(S(=O)(=O)Nc2ccc3c(c2)CC(=O)N([C@H](C)CO)C[C@H](C)[C@@H](CN(C)Cc2ccc(-c4ccccc4)cc2)O3)cc1	inactive
COc1ccc(NC(=O)Nc2ccc3c(c2)C(=O)N([C@@H](C)CO)C[C@H](C)[C@H](CN(C)Cc2ccc(Cl)c(Cl)c2)OCCCC[C@@H](C)O3)cc1	inactive
C[C@@H]1CN([C@H](C)CO)C(=O)c2cc(NC(=O)NC3CCCCC3)ccc2O[C@@H](C)CCCCO[C@@H]1CN(C)CC1CCCCC1	inactive
C[C@@H]1CN([C@@H](C)CO)C(=O)c2cccc(NC(=O)Nc3ccccc3)c2O[C@H]1CN(C)Cc1ccc(C(F)(F)F)cc1	inactive
Cc1noc(C)c1NC(=O)N(C)C[C@H]1Oc2ccc(NC(=O)Nc3cccc4ccccc34)cc2C(=O)N([C@@H](C)CO)C[C@H]1C	inactive
CCS(=O)(=O)CCn1c([N+](=O)[O-])cnc1C	inactive
C[C@@H]1CN([C@H](C)CO)C(=O)c2cc(NC(=O)Nc3ccccc3)ccc2O[C@@H](C)CCCCO[C@@H]1CN(C)Cc1ccc(Cl)c(Cl)c1	inactive
C[C@@H]1CN([C@H](C)CO)C(=O)c2cc(NC(=O)Nc3ccc4c(c3)OCO4)ccc2O[C@@H]1CN(C)Cc1ccc(C(F)(F)F)cc1	active
C[C@@H]1CN([C@@H](C)CO)S(=O)(=O)c2ccc(C#CCN(C)C)cc2O[C@@H]1CN(C)Cc1ccncc1	inactive
O=C(Nc1cccc2cccnc12)[C@@H]1[C@H](c2ccc(I)cc2)CC(=O)N1C(=O)OCc1ccccc1	inactive
C[C@@H]1CN([C@H](C)CO)C(=O)c2cc(NC(=O)Nc3ccc(C(F)(F)F)cc3)ccc2O[C@@H]1CN(C)Cc1ccc(C(F)(F)F)cc1	active
Cc1ccc(S(=O)(=O)N[C@H]2CC[C@@H](CC(=O)N3CCC(Cc4ccccc4)CC3)O[C@@H]2CO)cc1	inactive
CCc1oc2ccccc2c1C(=O)c1cc(Br)c(O)c(Br)c1	inactive
Cc1ccc(S(=O)(=O)N(C)C[C@@H]2Oc3c(NC(=O)Nc4ccc(C(F)(F)F)cc4)cccc3C(=O)N([C@H](C)CO)C[C@@H]2C)cc1	inactive
C[C@@H]1CN([C@@H](C)CO)C(=O)c2cc(NC(=O)Cc3ccccc3)ccc2O[C@H]1CN(C)Cc1ccc(Oc2ccccc2)cc1	inactive
CCn1c(-c2nonc2N)nc2cncc(C(=O)N3CC[C@H](N)C3)c21	active
C[C@H]1CCCCO[C@H](CN(C)C(=O)Cc2ccccc2)[C@@H](C)CN([C@@H](C)CO)C(=O)c2cc(NC(=O)Nc3ccccc3)ccc2O1	inactive
COCC(=O)N1C[C@@H](C)[C@@H](OC)CN(C)C(=O)c2cc(NC(=O)c3ccc(OC)cc3)ccc2OC[C@@H]1C	inactive
C[C@@H]1CN([C@@H](C)CO)C(=O)c2cc(NC(=O)Nc3ccccc3)ccc2O[C@@H](C)CCCCO[C@H]1CN(C)Cc1ccc(C(F)(F)F)cc1	active
C[C@H]1CN([C@@H](C)CO)C(=O)Cc2cc(NC(=O)Cn3cnnn3)ccc2O[C@@H]1CN(C)C(=O)NC1CCCCC1	inactive

SMILES	cytotoxicity call
COc1cc(Nc2ncc3c(n2)-c2ccc(Cl)cc2C(c2c(F)cccc2OC)=NC3)ccc1C(=O)O	active
Cc1cc(O)c(C(C)C)cc1Cl	inactive
C[C@@H]1CN([C@@H](C)CO)C(=O)Cc2cc(NS(=O)(=O)c3ccc(F)cc3)ccc2O[C@H]1CN(C)Cc1ccc(-c2ccccc2)cc1	inactive
CN1CCN(C(=O)C[C@@H]2CC[C@@H]3[C@H](COC[C@H](O)CN3Cc3ccc(Oc4ccccc4)cc3)O2)CC1	inactive
C[C@@H]1CN([C@H](C)CO)C(=O)c2cc(NC(=O)c3ccncc3)ccc2O[C@@H](C)CCCCO[C@@H]1CN(C)C(=O)C1CCCCC1	inactive
C[C@@H]1CN([C@@H](C)CO)C(=O)c2cccc(NS(C)(=O)=O)c2O[C@@H]1CN(C)S(=O)(=O)c1cn(C)cn1	inactive
C[C@H](CO)N1C[C@H](C)[C@@H](CN(C)C(=O)c2ccccn2)Oc2cc(C#Cc3ccc(F)cc3)ccc2S1(=O)=O	inactive
COc1ccc(CN(C)C[C@@H]2Oc3ccc(NS(=O)(=O)c4cn(C)cn4)cc3C(=O)N([C@@H](C)CO)C[C@H]2C)cc1	inactive
COc1ccc(NC(=O)Nc2ccc3c(c2)C(=O)N([C@H](C)CO)C[C@@H](C)[C@H](CN(C)S(=O)(=O)c2c(C)noc2C)OCCCC[C@@H](C)O3)cc1	inactive
CCCC#Cc1ccc2c(c1)O[C@@H](CN(C)Cc1ccc3c(c1)OCO3)[C@H](C)CN([C@H](C)CO)S2(=O)=O	inactive
C[C@@H]1CN([C@@H](C)CO)C(=O)c2cc(NC(=O)Nc3ccccc3)ccc2O[C@@H](C)CCCCO[C@H]1CN(C)C(=O)Nc1cccc2ccccc12	inactive
Cc1ccc(S(=O)(=O)N[C@H]2CC[C@@H](CC(=O)N3CCC(Cc4ccccc4)CC3)O[C@H]2CO)cc1	inactive
C[C@@H]1CCCCO[C@H](CN(C)S(=O)(=O)c2ccccc2)[C@H](C)CN([C@@H](C)CO)C(=O)c2cc(NC(=O)Nc3cccc4ccccc34)ccc2O1	inactive
C[C@H](CO)N1C[C@H](C)[C@H](CN(C)S(=O)(=O)c2cccc(F)c2)Oc2cc(Br)ccc2S1(=O)=O	inactive
C[C@@H]1CCCCO[C@H](CN(C)Cc2ccc(C(F)(F)F)cc2)[C@H](C)CN([C@H](C)CO)C(=O)c2cc(NC(=O)c3ccccc3)ccc2O1	inactive
O=C(O)Cc1nnc(-c2ccncc2)[nH]1	inactive
N=C(N)N/N=C1\CCc2c(C(=N)N)cccc21	active
C[C@@H]1CCCCO[C@@H](CN(C)Cc2ccc(C(F)(F)F)cc2)[C@H](C)CN([C@H](C)CO)C(=O)c2cc(NC(=O)Cc3ccccc3)ccc2O1	active
COC(=O)[C@H](Cc1ccc(-n2cc(-c3cccc(/C=C/C(=O)NO)c3)nn2)cc1)N1CC2=C[C@H]([C@@H](O)Cc3ccccc3)n3c(=O)n(C)c(=O)n3[C@@H]2[C@@H](C2CC2)O1	inactive

— the antibiotic and cytotoxicity screens of Wong et al. (2023)
